According to ChEMBL document CHEMBL4513216, “Probing the Open Global Health Chemical Diversity Library for Multistage-Active Starting Points for Next-Generation Antimalarials” (ACS Infect Dis, 2020):
Among all 65,000 compounds or so, about 2,100 (3.2%) showed an effect of 50% or more. The median lay at about -52%. Only a selection was taken, and strong results are over-represented in it overall.

test system: Plasmodium falciparum; assay: Screen against P. falciparum Asexual Blood Stage (ABS), at 5uM; assay type: functional, Dd2; settings: tested at 5 uM

Row | Compound | INHIBITION [%]
1 | Cc1ccccc1CC(=O)N1C[C@@H](O)[C@H](N2CCC(F)(F)CC2)C1 | -76.9
2 | c1cncc(CN2C[C@H]3CCC[C@@H](CNc4cnccn4)[C@H]3C2)c1 | -3.45
3 | O=C(c1cccnc1)N1CCO[C@@H]2CNC[C@@H]21 | -20.6
4 | Cc1cc(NC(=O)NC2CCN(C(C)C)CC2)c2ncccc2c1 | 79.7
5 | CN(C)C(=O)CN1CCCC2(CCN(c3ccc(C#N)cn3)C2)C1 (stereo unspecified) | -51.1
6 | CCS(=O)(=O)N1CCc2c(CN3CCOCC3)cncc2C1 | -10.2
7 | CNc1nc(C)cc(NC2CCCN(C3Cc4ccccc4C3)C2)n1 (stereo unspecified) | 89.5
8 | CN1CCN(Cc2ccncc2)Cc2cccnc21 | -190
9 | Cc1ccc(N2C[C@@H]3CN(Cc4ccoc4)CCO[C@@H]3C2)nn1 | -14.1
10 | CC1CCN(CCNCc2cc(-c3ccccc3)cn3nnnc23)CC1 | 70.1
11 | CN(Cc1nc2ccsc2c(=O)[nH]1)C[C@@H]1CCCN2CCCC[C@H]12 | -20.7
12 | Cc1n[nH]c(C)c1CC(=O)N1CCCN(C)C2(CCN(C)CC2)C1 | -107
13 | CC(=O)N(c1ccc(C)cc1)c1nc(CN2CCCC(C)C2)cs1 (stereo unspecified) | 83.2
14 | CC1=N[C@@]2(CC[C@@H]3CNC[C@@H]32)C(=O)N1CC(C)C | -138
15 | Cc1cccc(CN2C(=O)C[C@H]3[C@@H]2CCN3Cc2ccco2)n1 | 13.4
16 | CN(C)CC(=O)N1C[C@H]2CCC[C@@]2(COc2ccccn2)C1 | 84.9
17 | CC(C)c1cc(N2CCC3(CC2)CN(C)CCN3C)ncn1 | -11.3
18 | CC(C)n1ncc2c1NC(=O)CC21C(=O)Nc2c(Cl)ccc(Cl)c21 (stereo unspecified) | 83.5
19 | c1ccc(NC[C@@H]2CCC[C@@H]3CN(Cc4cc[nH]n4)C[C@@H]32)nc1 | -29.8
20 | Cc1ccc(CNC2CCN(CCc3ccncc3)CC2)cc1C | 86.9
21 | CC(Cn1cncn1)NCc1ccc2nonc2c1 (stereo unspecified) | -92.4

Row | Compound | INHIBITION [%]
22 | Cc1noc(C)c1CN1C[C@H]2CN(Cc3cccc(F)c3)C[C@H]2C1 | 55.4
23 | CC[C@H]1CN2CC[C@H]1C[C@@H]2CNC(=O)NC1CCCCC1 | -27.6
24 | CO[C@@H]1CCN(Cc2ccccn2)[C@@H]2CN(Cc3ccco3)C[C@@H]21 | 81.6
25 | Cc1n[nH]c2c1C(c1ccc(Cl)cc1)SCC(=O)N2 (stereo unspecified) | -12.6
26 | C[C@@H]1C[C@H]2CN(Cc3nccs3)C[C@H]2O1 | -77.8
27 | O=C1NCC[C@]12CN(Cc1ccncc1)C[C@H]2c1ccccc1 | -70.3
28 | CC(C)CCN1C[C@@H]2C[C@H](C(=O)Nc3cccnc3)[C@H](C1)O2 | -112
29 | Cc1cc(C2CCC2)nc(NCCC23CCCN2CCC3)n1 | 12.6
30 | COc1ccccc1C1SCC(=O)Nc2c1c(=O)[nH]n2C1CCCCC1 (stereo unspecified) | -98.6
31 | CC(Cn1cccn1)NCc1nc(-c2ccsc2)no1 (stereo unspecified) | -40
32 | CC1=C(CCN2C[C@H](O)[C@@H](N3CCOCC3)C2)C(C)(C)CCC1 | 78.3
33 | O=C(O)[C@@H]1CN(CC2CCC2)C[C@H]1c1ccc(F)cc1 | -73.4
34 | c1cc(CN2CC[C@H]3C[C@H](c4nc(C5CC5)cs4)O[C@@H]3C2)ccn1 | -49.9
35 | CC(C)CN1CCC2(CC1)CN(C(=O)C(C)C)C2 | -69.1
36 | CC(=O)N1CCC2(CC1)NC(=O)[C@H]1CN(Cc3cccnc3)C[C@H]12 | -6.03
37 | CC(C)n1[nH]c(=O)c2c1NC(=O)CSC2c1ccc(OCC(N)=O)cc1 (stereo unspecified) | -43.5
38 | Cc1noc(C)c1CN1C[C@@H]2C[C@@H](C)O[C@@H]2C1 | -75.1
39 | CCN1CCN(c2cncc(Cl)n2)CC1 | -13.6
40 | COCCNC(=O)[C@H]1C[C@@H]2CCN(Cc3ccncc3)C[C@H]2O1 | -49.6
41 | CC(Cn1ccnc1)NS(=O)(=O)c1ccc(C#N)c(Cl)c1 (stereo unspecified) | -24.8
42 | CC(C)N1[C@H](Cn2cncn2)C[C@@H]2CN(c3ncccn3)CC[C@@H]21 | -58.2

Row | Compound | INHIBITION [%]
43 | Cn1cc(CN2C[C@@H]3OCCN(c4ncccn4)[C@@H]3C2)cn1 | -106
44 | Cc1nc[nH]c1CN(C)CC1CCCN(CCc2ccc(Cl)cc2)C1 (stereo unspecified) | 82.9
45 | Cc1noc(C)c1CN1C[C@@H]2CC(F)(F)C[C@@H]2C1 | -59.4
46 | Cc1nnsc1CN1C[C@@H]2CC[C@H]1CN(Cc1ccccn1)C2 | -2.06
47 | Cc1cc(NC2CC3(CCN(Cc4cscn4)C3)C2)ncn1 (stereo unspecified) | 19.4
48 | CC[C@H]1CN2CC[C@H]1C[C@@H]2CNCc1ccc2c(c1)OCO2 | 60.9
49 | COc1ccc(NC(=O)Cn2nc(C)c(C(C)=O)c2C)cc1 | 89.7
50 | Cn1cnc(S(=O)(=O)N2C[C@H]3CN(Cc4ccccn4)C[C@H]3C2)c1 | -85.5
51 | Clc1cccc(N[C@H]2CCCN[C@H]2Cc2ccccc2)c1 | 92.8
52 | Cc1nc(N(C)C)nc2c1COCC21CCN(CC2CC2)C1 (stereo unspecified) | 50.3
53 | CCOc1ccc(CNCCCn2ccnc2)cc1Br | 80.1
54 | Cc1cnn(CC2CCCN2Cc2cn3ccsc3n2)c1 (stereo unspecified) | 81.3
55 | COc1cc(CNC(C)Cn2ccnc2)cc2c1OCO2 (stereo unspecified) | -46.3
56 | CCC12CN3CC(CC)(CN(C1)C3c1[nH]c(=O)[nH]c(=O)c1C)C2=O (stereo unspecified) | -87.1
57 | Cc1cccc(CN2CC3C[C@]3(NC(=O)c3ccco3)C2)n1 (stereo partly specified) | -83.2
58 | Cc1nc(C2(NCc3ccc(C#N)cc3F)CCCCC2)no1 | -32.3
59 | CCc1nccn1CCNC1CCN(c2nc3ccc(Cl)cc3s2)CC1 | 85.7
60 | O=C(NC[C@]12COC[C@H]1CN(Cc1cccnc1)C2)c1ccsc1 | 5.35
61 | O=C(NCc1ccccc1)N1C[C@H]2CCN[C@H]2C1 | -86.8
